These results are taken from PubChem BioAssay AID841 (Emory University Molecular Libraries Screening Center, 2007).

Among all 140,000 compounds or so, about 2,100 (1.5%) were called active. The list comes from a sample in which actives are over-represented; it also holds similar structures and randomly drawn compounds. Unmarked numbers belong to inactive results. Rule as the data show it: active = protection mostly above about 24% (no sharp cut-off); inactive = mostly below about 26%.

The nature of this experiment: compounds protecting cells from measles virus cytopathic effect, primary screen, measles RdRp inhibitor project, single point, MLSMR library, absorbance (AID 841). The conditions noted are these: Measles virus-infected cells, CPE protection, at 4 µM, hits give high values.
As to `Cc1nnc(SCC(=O)N/N=C/c2cn(-c3ccccc3)nc2-c2ccc(F)cc2)n1-c1ccccc1`, the protection (pct of control) was 50.4% (active). The result for `Cc1noc(C)c1COC(=O)Cn1c(C)nc2ccccc21` reads 7.94%; that for `Cc1nn(Cc2ccc(Cl)cc2)c(Cl)c1/C=N/NC(=O)c1cccnc1`, 11.1%; that for `Cc1ccc(NC(=S)N2CCN(c3ncccn3)CC2)cc1C`, 12.6%. With `O=C(N/N=C/c1cc([N+](=O)[O-])ccc1O)/C(=C\c1cccs1)NC(=O)c1ccccc1`, the protection (pct of control) was 3.64%. As for `CCCOC(=O)c1[nH]c2c(c1C)C(=O)CC(c1cc(OC)c(OC)c(OC)c1)C2` (stereo unspecified), the protection (pct of control) is 2.5%. Regarding `O=C(CN1CCc2ccccc21)NC(c1ccccc1)c1ccccc1`, the protection (pct of control) is 11.6%. In the case of `CCOCCCNC(=O)C(NC(=O)c1ccc(=O)[nH]c1)c1ccc(C)cc1` (stereo unspecified), the protection (pct of control) is 6.13%. Turning to `COc1ccc(S(=O)(=O)N2CCCC2)c(C)c1C`, the protection (pct of control) is 7.99%. The value for `CCOC(=O)CNC(=O)CSc1nnnn1-c1cc(C)ccc1C` was 4.67%.

Take `CCCCOc1ccc(C(=O)NN2CCN(C)CC2)cc1`: the protection (pct of control) is 24.4%. As to `COc1ccc(NC(=O)Nc2ccc3nc(C)c(C)nc3c2)cc1`, the protection (pct of control) was 2.45%. For `COCCCNC(=S)NC(=O)c1ccccc1`, the protection (pct of control) was 11.7%.

For `CN1CCN(S(=O)(=O)c2ccc(NC(=O)C3CCCO3)cc2)CC1` (stereo unspecified), the protection (pct of control) was 28.4% (active). The value for `O=C(CSc1ccc(-c2ccc(F)cc2)nn1)Nc1ccc2c(c1)OCCO2` was 9.34%; that for `C/C(=N\NC(=O)Cc1ccc(F)cc1)c1ccc(F)cc1` was 16.1%; that for `CC(C)(C)C(=O)c1cnc(Nc2ccccc2)s1` was 2.07%. On to `CCC(=O)Nc1sc(C(=O)N2CCCCC2)c(C)c1C#N`, for which the protection (pct of control) is 34.3% (active). The result for `CC(C)(C)NC(=O)CN(Cc1cccs1)C(=O)CNS(=O)(=O)c1ccccc1` reads 4.11%. As to `CCCCN1C(=O)CCC(C(=O)O)C1c1ccc(OC)cc1` (stereo unspecified), the protection (pct of control) was 18.6%. The value for `Cc1ccc(-c2nc3ccccc3[nH]2)cc1N` was 6.87%. As for `Cc1cccc(CSc2nnc(Cn3c(=O)sc4ccccc43)n2C)c1`, the protection (pct of control) was 11.3%. For `COc1cc(OC)nc(NC(=O)CCl)n1`, the protection (pct of control) is 15.4%.

For `COc1ccc(CCNC(=O)C2CCN(c3nn4c(=O)cc(C)nc4s3)CC2)cc1OC`, the protection (pct of control) is 0.06%. Take `CC1(C)C(C=C(Cl)Cl)C1C(=O)N(Cc1ccc(Cl)cc1)C1CCS(=O)(=O)C1` (stereo unspecified): the protection (pct of control) is 9.24%. In the case of `CCCCOc1ccc(NC(=O)[C@@H]2CCCN2C(=O)C2CCN(S(=O)(=O)c3ccc(C)cc3)CC2)cc1`, the protection (pct of control) is 12.8%.

Consider `COc1ccc(CCNC(=O)COC(=O)C2CCCCC2)cc1`, for which the protection (pct of control) was 7.59%. Regarding `Cc1ccc(C(C)(C)C)c(OCCCCN2CCCC2)c1`, the protection (pct of control) is -0.18%. On to `Cc1ccccc1CSc1nnc(Cn2c(=O)sc3ccccc32)n1C`, for which the protection (pct of control) is 42.8% (active). Turning to `Cc1cc(-c2ccc(/C=N/n3cnnc3)o2)c([N+](=O)[O-])cc1C`, the protection (pct of control) is 28.4%. `Cc1nc2ccccc2c2oc(C(=O)NCC3CCCO3)cc12` (stereo unspecified): the protection (pct of control) was 13.5%. As for `COc1ccc(-c2csc3ncnc(Oc4ccc5c(C)cc(=O)oc5c4)c23)cc1`, the protection (pct of control) was 6.48%. Regarding `Cc1cc(C)c(S(=O)(=O)N2C=CC(C(F)(F)F)=NCC2)c(C)c1`, the protection (pct of control) is 30.8% (active). With `O=C(NNc1ccccn1)c1ccc(Cl)nc1`, the protection (pct of control) was 3.74%. In the case of `CC(=O)Cc1nsc(NC(=O)c2csc3c2CCCC3)n1`, the protection (pct of control) is 2.51%. Take `COc1cccc(C2SCC(=O)N2c2cccc(C)c2)c1OC` (stereo unspecified): the protection (pct of control) is 8.06%. In the case of `O=C(NC(=S)N1CCN(Cc2ccccc2)CC1)c1ccccc1`, the protection (pct of control) is 18%.

`Cc1cc(NC(=O)CSc2nnc(-c3ccc(Cl)s3)o2)no1`: the protection (pct of control) is 86.1% (active). On to `CSc1ccc(/C=C/C(=O)NC23CC4CC(CC(C4)C2)C3)cc1`, for which the protection (pct of control) was 2.59%. As for `CCNC(=S)N1CCN(c2ncccn2)CC1`, the protection (pct of control) is 20.9% (active). As to `O=C(NCC1CCCO1)c1ccc2ccccc2n1` (stereo unspecified), the protection (pct of control) is 9.11%. As for `Cc1cc(C)c(S(=O)(=O)c2ccccc2)c(OC(=O)c2c(F)cccc2Cl)n1`, the protection (pct of control) is 38.9% (active). Turning to `O=C(/C=C/Nc1ccccc1)c1cnc(-c2ccccc2)s1`, the protection (pct of control) is 62.4% (active). With `Cc1cc(C(=O)CSc2nc(N)cc(=O)[nH]2)c(C)n1-c1cccc(F)c1`, the protection (pct of control) is 24.8%. The value for `COc1ccccc1Nc1ncnc2c1oc1ccccc12` was 44.3% (active). For `CCOc1ccc(N2C(=O)/C(=C/c3ccc(C)o3)N(C)C2=S)cc1`, the protection (pct of control) is 19.4%.

On to `COc1ccccc1-c1nnc(NC(=O)c2ccc3ncsc3c2)o1`, for which the protection (pct of control) is 19.4%.

`CCNc1ccc(C(=O)OCC(=O)N2c3ccccc3NC(=O)C2(C)C)cc1[N+](=O)[O-]`: the protection (pct of control) is 5.03%. `CC(=O)c1sc2nc(SCC(=O)N3CCCCC3)[nH]c(=O)c2c1C`: the protection (pct of control) was 61.4% (active). Regarding `CC(C)C(C)(C#N)NC(=O)CSc1nc2scc(-c3ccccc3)c2c(=O)[nH]1` (stereo unspecified), the protection (pct of control) was 8.49%. Regarding `CCOCCCNC(=O)C(NC(=O)c1ccc(=O)[nH]c1)c1ccc(Cl)cc1` (stereo unspecified), the protection (pct of control) was 30.2% (active). As for `COc1ccc(NC(=O)COC(=O)c2ccc(NS(=O)(=O)/C=C/c3ccccc3)cc2)cc1`, the protection (pct of control) was 6.22%. As for `COc1ccc(C(F)(F)F)cc1N/C=C\c1nnnn1-c1ccc(C)cc1`, the protection (pct of control) was 30.4% (active). Turning to `Cc1cccc(Nc2nc3c(S(=O)(=O)c4ccccc4)nnn3c3ccccc23)c1C`, the protection (pct of control) is 4.8%.

Turning to `OC(CN=c1sc2ccccc2n1CC(O)COc1ccccc1)COc1ccccc1` (stereo unspecified), the protection (pct of control) was 44.8% (active).

`S=c1[nH]nc(-c2ccccc2)n1/N=C/c1c[nH]c2ccccc12`: the protection (pct of control) is 2.43%. The result for `Cc1cc(NS(=O)(=O)c2ccc(NC(=S)NC(=O)c3ccc(F)cc3Cl)cc2)no1` reads 9.68%; that for `CCOC(=O)c1c(-c2ccccc2)csc1NC(=S)NC(=O)c1ccccc1`, 9.01%; that for `CCN(CC)S(=O)(=O)c1cc([N+](=O)[O-])ccc1N=Nc1c(O)n(C)c2ccccc12`, 4.65%.

Regarding `O=C(CSc1ncn[nH]1)Nc1nsc(-c2ccccc2)n1`, the protection (pct of control) is 2.9%.

On to `Cc1ccc(N2C(=O)C(NC(=O)c3c(F)cccc3F)(C(F)(F)F)C3=C2CC(C)(C)CC3=O)cc1` (stereo unspecified), for which the protection (pct of control) was 5.53%. On to `Cc1ccc(/C=N\n2c(-c3ccccc3)n[nH]c2=S)s1`, for which the protection (pct of control) was 8.39%. Consider `CCOC(=O)N1CCN(C(=O)Cc2ccc(-n3c(=S)[nH]c4ccccc4c3=O)cc2)CC1`, for which the protection (pct of control) is 49% (active). Take `Cc1ccc(N/C=C/C(=O)c2ccccc2)cc1C`: the protection (pct of control) is 11.4%. The result for `COc1ccc(S(=O)(=O)NC(C)C)cc1C(=O)NC1CCCCC1` reads 6.76%; that for `CCCc1cc(=O)n2[nH]c(SCc3ccccc3)nc2n1`, 90% (active); that for `COC(=O)Cc1ccc(N(Cc2ccccc2F)S(=O)(=O)c2ccc(Br)cc2)cc1`, 18.5%. On to `O=C(N/N=C/c1ccc2c(c1)OCO2)c1ccc(Cn2cc([N+](=O)[O-])cn2)o1`, for which the protection (pct of control) is 18.3%. For the compound `COc1ccc([N+](=O)[O-])cc1NC(=O)CCc1ccccc1`, the protection (pct of control) was 101% (active). For the compound `COc1cc(OC)c(C(=O)Nc2ccccc2-c2ccccc2)cc1OC`, the protection (pct of control) is 39.7%. On to `Cc1ccc2nsnc2c1NC(=O)c1ccccc1[N+](=O)[O-]`, for which the protection (pct of control) is 5.19%. For the compound `CCCc1cc(=O)[nH]c(SCc2ccc(C#N)cc2)n1`, the protection (pct of control) was 2.18%.

As to `COc1cc(-c2cc(C(=O)OCC(=O)Nc3ccc4c(c3)OCO4)c3ccccc3n2)cc(OC)c1OC`, the protection (pct of control) was 4.84%.

With `Cc1ccnc(NC(=O)Cn2ccc([N+](=O)[O-])n2)c1`, the protection (pct of control) was 6.33%. On to `Cc1ccc(C)c(OCC(=O)N2CCN(C(=O)c3ccco3)CC2)c1`, for which the protection (pct of control) was 10.9%. For the compound `CCCCNS(=O)(=O)c1ccc2nc(SCC(=O)Nc3cc(C)cc(C)c3)[nH]c2c1`, the protection (pct of control) is 6.86%.

As for `CCOc1cc(C2C(C(=O)OC)=CN(C3CCCC3)C=C2C(=O)OC)cc(Br)c1O`, the protection (pct of control) is 8.51%. The value for `O=C(C/C(=N\NC(=O)c1ccccc1Br)C(F)(F)F)c1cccs1` was 9.78%; that for `Cc1ccc(-n2c(SCC(=O)Nc3ncc(Cl)cc3Cl)nc3ccccc32)cc1` was 45.3% (active).

As for `O=C(Nc1ccc2c(c1)OCCO2)C1CCCN(c2ncccn2)C1` (stereo unspecified), the protection (pct of control) was 7.15%. Consider `O=C(/C=C/c1ccc(F)cc1)Nc1cccc(S(=O)(=O)Nc2cccc(C(F)(F)F)c2)c1`, for which the protection (pct of control) is 9.17%.

As for `Cc1ccc(-c2nc3c(cnn3-c3ccccc3)c(=O)o2)cc1`, the protection (pct of control) is 8.52%. In the case of `Cn1cnc(C(F)(F)F)c1-c1ccc([N+](=O)[O-])cc1`, the protection (pct of control) is 14.3%.

Consider `CCC1S/C(=N/N=C/c2ccco2)NC1=O` (stereo unspecified), for which the protection (pct of control) is 7.36%. With `CCCCC(=O)N(c1ccc(OC)cc1)C1C=CS(=O)(=O)C1` (stereo unspecified), the protection (pct of control) is 43.6% (active). On to `CCC(C)NCCOCCOc1ccc(Br)cc1C` (stereo unspecified), for which the protection (pct of control) was 5.1%. Regarding `O=C(CN1C(=O)c2cccc3cccc(c23)C1=O)N1CCCCC1`, the protection (pct of control) is 4.32%. In the case of `C=CCSc1nnc(Cn2c(=O)sc3ccccc32)n1C`, the protection (pct of control) was 12.3%. As to `CC(=O)N1CCN(CCN=CC2=C(O)CC(C)(C)CC2=O)CC1`, the protection (pct of control) is 2.75%. As to `CCOC(=O)c1c(-c2ccc(C)cc2C)csc1NC(=O)CSc1nnnn1C`, the protection (pct of control) was 37% (active).

For the compound `CN(C)CCOC(=O)C(c1ccccc1)C1(O)CCCC1` (stereo unspecified), the protection (pct of control) was 2.07%. The result for `Cc1ccccc1C(OCC(O)CN1CCCCC1CCO)c1ccccc1` (stereo unspecified) reads 4.74%. For `Cc1noc(/C=C/c2ccco2)c1S(=O)(=O)N1CCC(C(=O)Nc2ccc(Cl)cn2)CC1`, the protection (pct of control) was 7.95%. In the case of `CC(=O)Nc1ccc(C(=O)CSc2nnc(Cc3ccccc3)o2)cc1`, the protection (pct of control) was 5.61%. For `O=C(NC(=S)Nc1cc(C(F)(F)F)ccc1N1CCOCC1)c1ccc(-c2cccc(Cl)c2)o1`, the protection (pct of control) was 1.76%.

Consider `CCOC(=O)c1c(NC(=O)c2ccc(Br)o2)sc2c1CCCC2`, for which the protection (pct of control) was 27.8% (active).
